Laboratory results: PubChem BioAssay (Tox21)
A number with no mark means an inactive call. Results filed as inconclusive are left out. A call without a number means that no potency is given here. Activity calls are given as the source filed them. Unless noted, the call rests on the fitted dose curve; in most records, active means well fitted inhibition curve with a large enough effect in the repeat runs (not every such curve was filed as active); inconclusive means weak or mixed curves; inactive means flat fitted curve, though single readings scatter.

System: not listed separately
Assay: qHTS assay to identify small molecule agonists of the TGF-beta/Smad signaling pathway (AID 1346859; active means well fitted activation curve with a large enough effect in the signal ratio in the repeat runs, not every such curve was filed as active; the % refers to the signal ratio)
Details: SBE-bla HEK293T, TGF-beta/Smad beta-lactamase reporter, 5 h; series mostly up to 76.8 µM; activation: at the top concentration
Procedure, shortened: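 Smad-responsive beta-lactamase reporter cells (HEK 293T) received compounds from DMSO stocks after overnight attachment, were incubated 5 hr, then treated 2 hr with FRET substrate before dual-emission fluorescence measurement (405 nm excitation).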

Structure (SMILES) | outcome | activation
Cc1cccc(C)c1 | inactive | –
CNNCc1ccc(C(=O)NC(C)C)cc1 | inactive | –
CCCCCCCC(=O)OCC(COC(=O)CCCCCCC)OC(=O)CCCCCCC | inactive | –
CC1(C)S[C@@H]2[C@H](NC(=O)[C@H](N)c3ccccc3)C(=O)N2[C@H]1C(=O)O | inactive | –
C=CCc1ccc(O)c(OC)c1 | inactive | –
CN(C)C(=O)Nc1ccc(Cl)c(Cl)c1 | inactive | –
CN(N=O)C(=O)N[C@@H]1[C@@H](O)[C@H](O)[C@@H](CO)O[C@@H]1O | inactive | –
CCCCCCc1ccc(O)cc1O | inactive | –
CCCCOC(=O)c1ccc(O)cc1 | inactive | –
NC(CO)(CO)CO | inactive | –
CN(C)CCOC(c1ccccc1)c1ccccc1 | inactive | –
C/C=C/C=C/C(=O)O | inactive | –
COc1cccc(O)c1O | – | 0.0333%
O=c1[nH]cnc2c1ncn2[C@H]1CC[C@@H](CO)O1 | inactive | –
O=c1[nH]cc(F)c(=O)[nH]1 | inactive | –
O=S1(=O)OC(c2ccc(O)cc2)(c2ccc(O)cc2)c2ccccc21 | inactive | –
NC1CCCCC1 | inactive | –
O=C1NS(=O)(=O)c2ccccc21 | inactive | –
NS(=O)(=O)c1cc2c(cc1Cl)NCNS2(=O)=O | inactive | –
O=CC(=O)c1ccccc1 | – | -6.31%
Cc1c(C(=O)O)c(O)cc2c1C(=O)c1c(O)c([C@@H]3O[C@H](CO)[C@@H](O)[C@H](O)[C@H]3O)c(O)c(O)c1C2=O | inactive | –
O=C1c2c(O)cccc2Cc2cccc(O)c21 | inactive | –
OC[C@H]1O[C@H](O[C@]2(CCl)O[C@H](CCl)[C@@H](O)[C@@H]2O)[C@H](O)[C@@H](O)[C@H]1Cl | inactive | –
CCOc1ccc(NC(C)=O)cc1 | inactive | –
COc1ccc(C(Cl)=C(c2ccc(OC)cc2)c2ccc(OC)cc2)cc1 | inactive | –
CC(C)NCC(O)c1ccc(O)c(O)c1 (stereo unspecified) | inactive | –

Molecular target: Thyrotropin-releasing hormone receptor (Homo sapiens) (UniProt P34981)
Sequence (P34981 whole entry, looked up): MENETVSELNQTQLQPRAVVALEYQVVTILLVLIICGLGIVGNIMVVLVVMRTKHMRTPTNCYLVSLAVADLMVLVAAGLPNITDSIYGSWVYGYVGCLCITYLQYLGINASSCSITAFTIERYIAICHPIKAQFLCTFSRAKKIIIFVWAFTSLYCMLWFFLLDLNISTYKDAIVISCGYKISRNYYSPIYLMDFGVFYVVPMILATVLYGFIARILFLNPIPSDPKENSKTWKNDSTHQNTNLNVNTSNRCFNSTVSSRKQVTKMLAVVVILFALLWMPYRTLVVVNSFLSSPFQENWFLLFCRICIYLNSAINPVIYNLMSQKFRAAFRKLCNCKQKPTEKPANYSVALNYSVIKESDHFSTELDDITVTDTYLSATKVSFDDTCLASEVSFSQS
Assay: qHTS assay to identify small molecule antagonists of the thyrotropin-releasing hormone receptor (TRHR) signaling pathway (AID 1346877)
Details: TRHR-HEK293, TRH-induced calcium fluorescence, antagonist mode; series mostly up to 51.3 µM; activity, negative = inhibition: at the top concentration
Procedure, shortened: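 Kinetic fluorescence (3 min, 1 s resolution) following stimulation with TRH at 1 nM final; HEK293 cells bearing human TRHR; 5 min compound preincubation at RT; concentration-response over 15 points, triplicates.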

Structure (SMILES) | Potency | activity, negative = inhibition
Cc1cccc(C)c1 | inactive | –
CNNCc1ccc(C(=O)NC(C)C)cc1 | inactive | –
CCCCCCCC(=O)OCC(COC(=O)CCCCCCC)OC(=O)CCCCCCC | inactive | –
C=CCc1ccc(O)c(OC)c1 | inactive | –
CN(C)C(=O)Nc1ccc(Cl)c(Cl)c1 | inactive | –
CN(N=O)C(=O)N[C@@H]1[C@@H](O)[C@H](O)[C@@H](CO)O[C@@H]1O | inactive | –
CCCCCCc1ccc(O)cc1O | inactive | –
CCCCOC(=O)c1ccc(O)cc1 | inactive | –
NC(CO)(CO)CO | inactive | –
CN(C)CCOC(c1ccccc1)c1ccccc1 | inactive | –
C/C=C/C=C/C(=O)O | inactive | –
COc1cccc(O)c1O | – | -4.16%
Cc1cc(=O)oc2cc(O)ccc12 | inactive | –
O=c1[nH]cc(F)c(=O)[nH]1 | inactive | –
O=S1(=O)OC(c2ccc(O)cc2)(c2ccc(O)cc2)c2ccccc21 | inactive | –
NC1CCCCC1 | inactive | –
Nc1ccc2c(c1)CN1C(=O)c3ccccc3C1=N2 | – | -0.792% [at 10.5 µM]
O=C1NS(=O)(=O)c2ccccc21 | inactive | –
NS(=O)(=O)c1cc2c(cc1Cl)NCNS2(=O)=O | inactive | –
O=CC(=O)c1ccccc1 | – | 4.97%
Cc1c(C(=O)O)c(O)cc2c1C(=O)c1c(O)c([C@@H]3O[C@H](CO)[C@@H](O)[C@H](O)[C@H]3O)c(O)c(O)c1C2=O | inactive | –
OC[C@H]1O[C@H](O[C@]2(CCl)O[C@H](CCl)[C@@H](O)[C@@H]2O)[C@H](O)[C@@H](O)[C@H]1Cl | inactive | –
CCOc1ccc(NC(C)=O)cc1 | inactive | –
COc1ccc(C(Cl)=C(c2ccc(OC)cc2)c2ccc(OC)cc2)cc1 | inactive | –
CC(C)NCC(O)c1ccc(O)c(O)c1 (stereo unspecified) | inactive | –
